Bioassay records from PubChem.
PAX8 reporter: PAX8 transcriptional activity inhibition; inhibition, % at 12.6 µM; 1.2% of 360,000 active; RMG-I TPO-luciferase reporter, SteadyGlo, 24 h;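 active = mean replicate inhibition at least 60% with every replicate also reaching 60%; inconclusive = only one of the two criteria is met; inactive = mean below 60% and not all replicates reaching 60%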;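 note: luciferase light reporting Pax8 driven TPO promoter activity; plate controls were median of neutral control wells for no effect and mitoxantrone controls for full effect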
Beta cell apopt: blocks beta cell apoptosis | protection from apoptosis, % (concentration not given with the values) | AID 435005 | 0.8% of 300,000 active | INS-1E cytokine-induced death, ATP luminescence, 48 h; percent of positive-control rescue, neutral wells zero;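 active = Every replicate reaches about 75%, or at least half do and their mean reaches it too, limit read from the data; inconclusive = At least half of replicates reach the limit but their mean does not; inactive = Under half of replicates reach the limit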;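 note: 0% = cytokine-treated negative control wells and 100% = positive control rescue; higher means more ATP so stronger rescue from cytokine killing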
Mdm2 MdmX PPI: inhibitors of human Mdm2/MdmX interaction | SaOS-2 split-luciferase Mdm2/MdmX complementation, luminescence | inhibition, % at 8 µM | 3% of 330,000 active | AID 485346;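 active = inhibition of at least 50% at 8 µM in the primary screen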
Target sequence (O15151 whole entry, looked up): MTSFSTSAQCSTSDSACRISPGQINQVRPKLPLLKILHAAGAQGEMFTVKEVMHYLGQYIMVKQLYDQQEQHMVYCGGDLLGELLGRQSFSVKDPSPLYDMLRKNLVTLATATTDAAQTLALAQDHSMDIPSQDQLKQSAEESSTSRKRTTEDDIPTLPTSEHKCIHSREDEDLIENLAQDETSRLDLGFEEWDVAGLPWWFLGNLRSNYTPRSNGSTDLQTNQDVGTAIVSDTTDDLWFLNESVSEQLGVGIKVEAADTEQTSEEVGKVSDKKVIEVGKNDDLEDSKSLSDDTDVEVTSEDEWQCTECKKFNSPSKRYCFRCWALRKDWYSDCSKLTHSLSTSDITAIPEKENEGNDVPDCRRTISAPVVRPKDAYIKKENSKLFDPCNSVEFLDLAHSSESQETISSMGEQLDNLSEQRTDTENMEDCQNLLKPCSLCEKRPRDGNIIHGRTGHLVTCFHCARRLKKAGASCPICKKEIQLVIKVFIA
Target sequence (Q00987 whole entry, looked up): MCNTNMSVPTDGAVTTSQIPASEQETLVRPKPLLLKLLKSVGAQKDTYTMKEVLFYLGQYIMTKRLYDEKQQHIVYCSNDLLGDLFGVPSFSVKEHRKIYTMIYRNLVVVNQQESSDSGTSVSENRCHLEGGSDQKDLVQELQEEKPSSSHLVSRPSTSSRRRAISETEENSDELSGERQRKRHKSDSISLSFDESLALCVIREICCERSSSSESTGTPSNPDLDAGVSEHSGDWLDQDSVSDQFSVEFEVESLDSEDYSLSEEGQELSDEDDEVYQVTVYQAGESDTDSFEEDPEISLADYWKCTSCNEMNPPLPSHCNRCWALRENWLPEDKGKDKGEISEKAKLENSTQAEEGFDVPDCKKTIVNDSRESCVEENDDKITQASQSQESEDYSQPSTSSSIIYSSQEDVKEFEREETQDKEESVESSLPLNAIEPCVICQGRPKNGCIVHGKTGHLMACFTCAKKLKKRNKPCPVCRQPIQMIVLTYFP
Gli-Sufu antag: Gli-Sufu pathway antagonism; inhibition, % at 5 µM; 0.74% of 340,000 active; Sufu-KO-LIGHT fibroblasts, Gli luciferase reporter luminescence; AID 588413;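 active = inhibition above about 55%, limit read from the data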;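 note: 0% = DMSO-treated cells and 100% = wells with medium but no cells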
Shn3 inh set2: Schnurri-3 reporter inhibition in Clone20 osteoblasts | Clone20 osteoblast Shn3 3'UTR firefly luciferase, 24 h | inhibition, % at 12.5 µM | 0.52% of 360,000 active | AID 588674;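 active = mean inhibition of at least 75% with every replicate also reaching 75%; inconclusive = mean inhibition at least 75% but some replicate below; inactive = mean inhibition below 75%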;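 note: 0% = median of neutral control wells and 100% = pilot-screen positive control compound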
CSC inhib: blocks cancer stem cells. 1.1% of 300,000 active. AID 2717. cancer stem cell-like cells viability, luminescence. inhibition, % at 7.5 µM; in the data active = inhibition above about 75%; inconclusive = no clear call, values can overlap the other calls; tested in HMLE shEcad cells
Mdm2 MdmX conf: confirmation of human Mdm2/MdmX interaction inhibitors. Mdm2-MdmX binding, luminescent assay. 55% of 10,000 active. shares compounds with Mdm2 MdmX PPI. inhibition, % at 8 µM; in the data active = inhibition above about 40%
Full FLuc ctr: counter-screen for Mdm2/MdmX inhibitors: full-length luciferase. shares compounds with Mdm2 MdmX PPI. SaOS-2 full-length luciferase counterscreen, luminescence. inhibition, % at 8 µM. 77% of 6,200 active. AID 504607;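 active = mean inhibition at 8 µM reaching about 37%, which flags the compound as non-specific, limit read from the data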;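 note: p53-null SaOS-2 cells with luciferase driven by a doxycycline-inducible promoter; compound on cells about two nights before reading with doxycycline added after day one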
Starred values were filed as active, the others as inactive; ? = inconclusive; . = no result given. Sampled rows, rich in hits. Any-hit rate of the full collection: about 4%.

SMILES | PAX8 reporter | Beta cell apopt | Mdm2 MdmX PPI | Gli-Sufu antag | Shn3 inh set2 | CSC inhib | Mdm2 MdmX conf | Full FLuc ctr
NS(=O)(=O)c1ccc(CNC(=O)c2cc(-c3cccnc3)nc3ccc(Cl)cc23)cc1 | -3 | -3 | 16 | -1 | -11 | 2 | . | .
COc1ccc(C(NC(=O)C(C)C)c2ccc3cccnc3c2O)cc1 (stereo unspecified) | ? | 104* | 77* | 51 | 95* | 104* | 83* | 29
O=C(O)/C=C/C(=O)c1ccc2c(c1)CCc1ccccc1-2 | -10 | -44 | 67* | -66 | 81 | 55 | 26 | .
CN1CCN(C(=O)CCCN2C(=O)/C(=C/c3cccc(Br)c3)SC2=S)CC1 | 49 | . | 63* | 9 | -5 | . | 31 | 29
C/C=C/c1ccc2c(c1)[C@@H]1[C@@H](CCN1C(=O)Cc1cccnc1)[C@H](CO)N2C | 1 | . | . | . | . | . | . | .
O=C(Nc1nc(-c2ccccn2)cs1)c1ccc([N+](=O)[O-])o1 | 80* | 90* | 77* | 4 | 88* | 47 | 68* | 37*
C/C=C/c1ccc([C@@H]2[C@@H](CO)N(C(C)=O)C23CN(C(=O)c2ccc(F)cc2)C3)cc1 | 22 | . | . | . | . | . | . | .
CO[C@H]1CN(C)C(=O)c2cccc(C#N)c2OC[C@@H]2O[C@H](CC[C@H]2OC)CCN(C)C(=O)[C@H]1C | -2 | . | . | . | . | . | . | .
COc1ccc(CN2C(=NC(=O)c3ccccc3)SC3CS(=O)(=O)CC32)cc1 (stereo unspecified) | 14 | 2 | 50* | 1 | 8 | -11 | 5 | .
COc1cc(/C=C(\C#N)c2nc3ccccc3[nH]2)cc(Br)c1OCc1ccc(F)cc1 | . | 14 | 75* | -7 | 1 | 34 | 33 | 39*
CCOc1cc(/C=C/C(=O)c2ccc3c(c2)OCCO3)ccc1OCC(=O)N(C)C | 45 | -41 | 55* | 15 | -7 | . | 39 | 51*
CCN1C(=O)c2cccc3c(NC(=O)C4CCCCC4)ccc1c23 | . | -9 | 55* | 14 | 15 | 6 | 24 | .
NC(=O)COC(=O)c1ccc(Cl)c(S(=O)(=O)N(Cc2ccccc2)c2ccc(Cl)cc2)c1 | 22 | -6 | 19 | -7 | 3 | 50 | . | .
O=C(C[C@@H]1C[C@H]2c3cc(NC(=O)C4CCC4)ccc3O[C@H]2[C@H](CO)O1)NCC(F)(F)F | 3 | . | . | . | . | . | . | .
CCN(CC)CCNC(=O)CCc1c(C)nc2c(c(C)nn2-c2ccc(C)cc2)c1C | 21 | -3 | 61* | 22 | -63 | 24 | 32 | .
C[C@@H]1CN([C@@H](C)CO)C(=O)c2cc(NS(=O)(=O)c3ccc(Cl)cc3)ccc2O[C@@H]1CN(C)Cc1ccccc1 | 2 | . | . | . | . | . | . | .
O=C(CC(Nc1ccc(Cl)cc1Cl)C(=O)O)c1ccccc1 (stereo unspecified) | -19 | -1 | 71* | 18 | 20 | -11 | 80* | 63*
CCNC(=O)C[C@@H]1CC[C@@H]2[C@H](COc3ccc(NC(=O)Nc4ccccc4F)cc3C(=O)N2C)O1 | 7 | . | . | . | . | . | . | .
Cc1cccc(NC(=O)CSc2nc3ccccc3nc2N2CCCC2)c1 | 4 | -3 | 85* | -11 | -5 | 25 | 45* | 81*
CCOc1ccc2nc(N(CCN(C)C)C(=O)/C=C/c3cccs3)sc2c1 | . | -2 | 65* | 16 | -7 | 6 | 31 | .
CCOc1cc(CNCCO)cc(Br)c1OCc1ccccc1 | 13 | 27 | 17 | 32 | 69 | 19 | . | .
COc1cccc(/C=C2\SC(=O)N(CCC(=O)N3CCCCC3CCO)C2=O)c1 (stereo unspecified) | 2 | -6 | 15 | 41 | 3 | 18 | . | .
C=CCc1cccc(C2Nc3ccccc3C(=O)N2O)c1O (stereo unspecified) | . | 4 | 72* | 0 | -19 | . | 5 | .
C#CCOCCOCCOCCNc1nc(N2CCN(C(=O)CCCCCCCCCCNC(=O)Cn3cc(CCCCCN)nn3)CC2)nc(N2CCN(C(=O)CCCCCCCCCCNC(=O)Cn3cc(C[C@@H](C)O)nn3)CC2)n1 | . | 10 | 36 | -6 | -18 | -29 | . | .
C[C@H](CO)N1C[C@H](C)[C@@H](CN(C)C(=O)Nc2cccc3ccccc23)OCCCC[C@H](C)Oc2ccc(NS(=O)(=O)c3ccccc3)cc2C1=O | 33 | . | . | . | . | . | . | .
SMILES | PAX8 reporter | Beta cell apopt | Mdm2 MdmX PPI | Gli-Sufu antag | Shn3 inh set2 | CSC inhib | Mdm2 MdmX conf | Full FLuc ctr
COc1cccc(S(=O)(=O)N2CCCCN3[C@H](CO)[C@H](c4ccc(C5=CCCCC5)cc4)[C@H]3C2)c1 | 15 | . | . | . | . | . | . | .
O=C(NCCCn1ccnc1)c1ccc(F)cc1 | 9 | . | -2 | -4 | -7 | -6 | . | .
Cc1noc(C)c1S(=O)(=O)Nc1ccc2c(c1)C(=O)N([C@@H](C)CO)C[C@H](C)[C@H](CN(C)Cc1ccc(C(F)(F)F)cc1)OCCCC[C@H](C)O2 | 58 | . | . | . | . | . | . | .
Cc1sc2nc(C3CCCCC3)nc(SCC(=O)N3CC(=O)Nc4ccccc43)c2c1C | . | -7 | 56* | 7 | 12 | -2 | 18 | .
Cc1[nH]c(=O)[nH]c(=O)c1CSc1nnc([C@@H](NC(=O)OC(C)(C)C)C(C)C)o1 | . | -1 | 84* | 7 | 8 | 3 | 3 | .
CC1(C(=O)NCc2cccc(C(F)(F)F)c2)CCN1Cc1cc2ccccc2o1 (stereo unspecified) | 12 | . | . | . | -2 | . | . | .
COC(=O)c1c(NC(=O)c2ccc(OC(C)C)cc2)sc2c1CC(C)(C)NC2(C)C | -5 | . | 94* | 1 | 12 | 53 | 77* | 24
Cc1ccc(S(=O)(=O)N(C)C[C@H]2Oc3c(NC(=O)C4CCOCC4)cccc3C(=O)N([C@H](C)CO)C[C@H]2C)cc1 | -4 | . | . | . | . | . | . | .
CCc1nnc(NC(=O)c2ccc(-c3ccc(Cl)cc3)o2)s1 | . | -8 | 65* | 2 | -4 | -1 | -12 | .
CC(=O)c1ccc(N2CCN(C(=O)/C=C/c3ccc4ccccc4n3)CC2)cc1 | 17 | -3 | 69* | 30 | -24 | 27 | 52* | 66*
Cc1cc(C(=O)NC2CCCc3c2cnn3-c2ccc(C)c(C)c2)no1 (stereo unspecified) | 1 | 6 | 3 | 17 | 55 | 6 | . | .
Cc1ccnc(NC(=S)N2CCN(c3cccc(C(F)(F)F)c3)CC2)c1 | 27 | 70 | 75* | 14 | 1 | 48 | 77* | 46*
CCc1ccc2c(c1)C1(NN=C(c3ccc(C)cc3)S1)C(=O)N2 (stereo unspecified) | . | 50 | 74* | -12 | -5 | 9 | 68* | 63*
C[C@@H]1CN([C@H](C)CO)C(=O)Cc2cc(NC(=O)C3CC3)ccc2O[C@H]1CN(C)Cc1ccc(-c2ccccc2)cc1 | 23 | . | . | . | . | . | . | .
C[C@@H]1CN([C@@H](C)CO)C(=O)c2cc(NC(=O)C3CCCCC3)ccc2O[C@H]1CN(C)Cc1ccccc1 | 1 | . | . | . | . | . | . | .
Cc1ccc(S(=O)(=O)N[C@@H]2CC[C@@H](CC(=O)NC3CCCCC3)O[C@H]2CO)cc1 | 10 | . | . | . | . | . | . | .
C[C@@H]1CN([C@H](C)CO)C(=O)c2cc(NC(=O)CCC(F)(F)F)ccc2O[C@@H](C)CCCCO[C@H]1CN(C)Cc1ccc(Cl)c(Cl)c1 | 2 | . | . | . | . | . | . | .
